Source: PubChem
Shown are actives, neighbours in structure and some others; about 2.6% of the full set was active somewhere.
LGR2 antag = inhibitors of bursicon-induced Drosophila LGR2 receptor cAMP signaling; HEK293 LGR2, CRE-luciferase, bursicon-stimulated, 4 h; inhibition, % at 9.99 µM; 380,000 compounds, 0.35% hits;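 active = drop in luminescence signal, shown as inhibition above about 50% in the replicate tests, limit read from the data, passing the limit was not always enough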;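 note: agonist challenge used bursicon conditioned medium at about half maximal strength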
TROY signal inh = inhibitors of TROY-dependent NF-kB signaling; Q293 LMP1-TROYcd NF-kB luciferase reporter, 4 h; inhibition, % at 10 µM; 360,000 compounds, 0.98% hits;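 active = compounds whose plate-normalised and pattern-corrected inhibition of the luciferase reporter signal at the single screening dose is 50% or more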
EWS-Fli block = EWS/Fli transcriptional activity inhibition | A673 NR0B1-luciferase reporter, viability-normalised | inhibition, % at 12.6 µM | 350,000 compounds, 0.67% hits;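 active = mean inhibition of at least 50% after viability correction, with every replicate also passing that limit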;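 note: firefly luciferase signal divided by Alamar Blue viability fluorescence both relative to DMSO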
CF NFkB inh = inhibitors of cystic fibrosis induced NF-kB. KKLEB NF-kB-GFP reporter, PAF-induced, GFP fluorescence overnight. inhibition, % at 5 µM. 360,000 compounds, 0.86% hits. AID 588850;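 active = at least 50% inhibition at 5 µM, scaled per plate between neutral and stimulator controls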;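 note: PAF is a Pseudomonas aeruginosa culture filtrate used as stimulus; plate controls were PAF-stimulated DMSO wells for no effect and unstimulated DMSO wells for full effect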
TWEAK-Fn14 inh = TWEAK-Fn14 signaling inhibition; inhibition, % at 10 µM; 360,000 compounds, 2% hits; AID 1159606; TWEAK-stimulated Fn14 reporter cells, luciferase luminescence, 8 h; in the data active = inhibition above about 50%
KKLEB tox = CF airway cell cytotoxicity counter-screen; activity change (cytotoxicity), % at 5 µM; AID 602141; 360,000 compounds, 0.36% hits; KKLEB CF airway cells viability, ATPlite luminescence, overnight; stronger effect = lower value; cells stimulated with P. aeruginosa culture filtrate;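 active = corrected activity change at or below -50% at 5 µM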
* = called active by the depositor; . = no result shown.

SMILES	LGR2 antag	TROY signal inh	EWS-Fli block	CF NFkB inh	TWEAK-Fn14 inh	KKLEB tox
Cc1ccc(C(=O)NC(=S)Nc2cccnc2Cl)cc1	26.4	43.8	-38.9	-30.7	73.0*	16.3
CC1C/C(=C/c2ccccn2)C(=O)/C(=C/c2ccccn2)C1 (stereo unspecified)	.	2.7	.	85.7*	64.5*	-62.3*
Nc1cccc(-c2nc3ccccc3[nH]2)c1	-43.8	-36.2	.	-8.4	1.6	-20.1
CCc1c(C)sc(NC(=O)c2cc(-c3cc(OC)ccc3OC)on2)c1C#N	21.9	0.7	.	39.9	-39.3	-70.0*
CO[C@H]1CN(C)C(=O)c2cc(NS(C)(=O)=O)ccc2OC[C@H](C)N(C(=O)C2CCCC2)C[C@@H]1C	-25.2	.	-5.5	.	.	.
Cc1c(C(=O)Nc2ccc(Br)cc2)cnn1C	8.5	-82.3	.	-7.9	-12.4	5.3
N#Cc1cccc(-c2csc(C(O)(c3ccccc3)C(F)(F)F)n2)c1 (stereo unspecified)	10.9	3.5	57.7*	-30.4	-5.5	2.2
Cc1ccc(-c2nc3ncccc3o2)cc1NC(=O)Cc1ccc(Cl)cc1	.	6.9	.	-5.7	-5.9	-4.4
CCOc1ccc(Br)cc1CNc1ccc2c(c1)OCCO2	43.0	87.4*	10.3	-6.4	83.1*	2.0
C=CCNC(=O)[C@@H]1[C@H]2C(=O)O[C@H](c3ccccc3)[C@H](c3ccccc3)N2[C@H](c2ccccc2OCCO)[C@@]12C(=O)N(C(=O)OCCOC)c1ccc(C#CCC(C(=O)OC)C(=O)OC)cc12	.	.	58.5*	.	.	.
Cc1cc(C)c(C#N)c(SCC(=O)Nc2ccccc2C(N)=O)n1	.	59.9*	.	-13.6	10.3	-20.9
CC(=O)N1CCN(c2nnc(-c3ccc(C)cc3)c3ccccc23)CC1	1.1	51.9*	-1.3	8.2	0.8	1.6
CCN(C[C@H]1[C@H](c2ccc(C3=CCCC3)cc2)[C@H](CO)N1C(C)=O)C(C)=O	-14.6	.	-3.1	.	.	.
O=C(O)C1CC=CCC1C(=O)N1CC=C(c2ccccc2)CC1 (stereo unspecified)	4.6	41.9	17.4	7.2	78.2*	-6.7
C/C=C/c1ccc([C@@H]2[C@@H](CO)N3CCCCN(S(=O)(=O)c4cccc(C)c4)C[C@H]23)cc1	8.1	.	30.8	.	.	.
S=C(NCCC(c1ccccc1)c1ccccc1)Nc1ccc(Cl)cc1	-7.3	45.0	.	7.4	61.6*	-2.2
Oc1cccc2cc(Nc3ccccc3)cnc12	-2.7	13.9	40.7	34.0	100.1*	-2.6
CCS(=O)(=O)NC[C@@H]1[C@@H](c2ccccc2)[C@@H](CO)N1CC1CCCCC1	20.8	.	4.2	.	.	.
COc1cccc(-c2ccc3c(c2)[C@@H]2[C@@H](CCN2C(=O)C2CCCCC2)[C@H](CO)N3)c1	-25.9	.	-6.0	.	.	.
C=CC[C@H](CC(=O)N(CCO)Cc1ccccc1)C(=O)N[C@H](COC(=O)[C@@H](CC=C)Cc1ccc(F)cc1)Cc1c[nH]c2ccccc12	.	40.1	-0.2	14.2	60.2*	9.8
C/C(=N\NC(=O)c1ccc(CSc2nc(C)cc(C)n2)cc1)c1ccco1	-15.2	13.0	-25.1	89.8*	5.1	-95.2*
O=C(Nc1ccccn1)c1ccc(C(=O)c2ccccc2)cc1	-62.4	-37.4	-81.8	9.2	14.7	-18.4
C[C@H]1CN([C@@H](C)CO)C(=O)CCCn2cc(nn2)CO[C@@H]1CN(C)Cc1ccc(-c2ccccc2)cc1	-18.9	.	-0.1	.	.	.
CC(C)c1nc2sc3c(NCc4ccccc4)ncnc3c2c2c1COC(C)(C)C2	.	5.0	.	36.3	-49.6	-28.9
COC(=O)c1ccc(CN2CC(=O)N3[C@H](CO)[C@H](c4ccc(-c5ccccc5F)cc4)[C@@H]3C2)cc1	-1.5	.	-4.3	.	.	.
SMILES	LGR2 antag	TROY signal inh	EWS-Fli block	CF NFkB inh	TWEAK-Fn14 inh	KKLEB tox
CCCC(O)C#Cc1cnc2c(c1)C(=O)N([C@H](C)CO)C[C@H](C)[C@H](CN(C)C(=O)Nc1cccc3ccccc13)O2 (stereo partly specified)	.	.	4.7	.	.	.
CSc1cc(-c2ccc(Cl)cc2)n(Cc2ccccc2)c(=O)c1C#N	.	-2.4	.	69.9*	10.4	-53.5*
C[C@@H]1CCCCO[C@@H](CN(C)Cc2ccc(Cl)c(Cl)c2)[C@H](C)CN([C@H](C)CO)C(=O)c2cc(NS(=O)(=O)c3cn(C)cn3)ccc2O1	-3.1	.	-1.8	.	.	.
Cc1nn(C)c(C)c1/C=N/NC(=O)CCn1cc([N+](=O)[O-])cn1	13.1	12.2	71.7*	7.7	3.5	5.0
O=C(CN1C(=O)CCC1=O)NNc1ccc2ccccc2c1	-4.7	66.9*	22.5	-16.0	70.3*	9.5
COc1ccc(C2=CSC3=NCCN23)cc1Cl	-6.0	-0.5	13.0	-2.6	-14.3	-1.0
Cc1ccc(NC(=O)COC(=O)C2CCN(c3ccc(C(F)(F)F)cn3)CC2)cc1C	-6.5	-30.8	-2.7	7.3	-5.6	-9.9
COc1ccc(COC(=O)c2cc([N+](=O)[O-])ccc2N2CCOCC2)cc1F	-9.3	9.6	49.2	54.7*	35.8	-23.0
COc1cccc(C2=Cc3ccc(F)cc3C(CC(C)=O)N2c2ccc(C#CC3(O)CCCCC3)cc2)c1 (stereo unspecified)	-19.3	-4.1	45.2	.	65.0*	.
Cc1cccc(N2CCN(C(=O)c3ccc4[nH]c(C)c(C)c4c3)CC2)c1C	-9.6	26.7	54.1*	33.5	5.6	-20.1
O=S(=O)(c1ccccc1F)N1CC[C@@H]2[C@H]1c1cc(-c3cccc(F)c3)ccc1N[C@@H]2CO	96.6*	.	28.9	.	.	.
O=C(CN1CCN(c2ncc(C(F)(F)F)cc2Cl)CC1)NCCNc1ncc(C(F)(F)F)cc1Cl	.	.	.	14.5	75.6*	-4.3
N#C/C(=C\c1cccs1)C(=O)NCc1ccccc1	-20.4	-42.4	.	-14.3	-10.7	-5.3
COC(=O)c1c(NC(=O)COc2ccc(Cl)cc2)sc2c1CC(C)(C)NC2(C)C	27.1	19.4	.	33.0	-165.7	-57.0*
O=S(=O)(c1ccccc1)c1cc(O)ccc1O	10.1	-2.6	7.0	-4.5	14.6	-4.7
CCCNC(=O)Nc1ccc2c(c1)C(=O)N(C)C[C@H](OC)[C@@H](C)CN(C(=O)c1ccccc1F)[C@@H](C)CO2	12.3	.	8.1	.	.	.
COC(=O)c1cnn(-c2cc(Oc3cccc(C)c3)ncn2)c1N	.	.	.	0.6	91.0*	2.4
O=C(CN(C(=O)c1ccccc1Cl)C1CCCCC1)Nc1ccc(Cl)c([N+](=O)[O-])c1	.	10.4	.	4.1	40.3	-32.4
CN(Cc1ccccc1)c1nc(N)c([N+](=O)[O-])c(NCc2ccccc2)n1	10.3	26.0	.	-18.2	-22.9	0.6
Cc1ccccc1Cn1c(=N)n(CC(=O)c2ccc([N+](=O)[O-])cc2)c2ccccc21	.	8.9	1.9	37.9	9.6	-64.2*
O=C(O)CCC(=O)Nc1cccc(-c2csc(-c3ccccc3)n2)c1	-45.3	7.5	39.2	14.0	57.3*	4.7
CN(C)C(=O)C[C@@H]1C[C@H]2c3cc(NC(=O)C4CCOCC4)ccc3O[C@H]2[C@@H](CO)O1	28.4	.	-3.1	.	.	.
CC1CCN(C(=O)c2ccc(S(=O)(=O)Cc3ccccc3F)c([N+](=O)[O-])c2)CC1	39.5	15.8	3.5	40.9	63.4*	-28.1
Cc1noc(C)c1NC(=O)Nc1ccc2c(c1)C(=O)N([C@H](C)CO)C[C@H](C)[C@H](CN(C)S(=O)(=O)c1cn(C)cn1)OCCCC[C@@H](C)O2	12.9	.	-4.8	.	.	.
